Source: PubChem BioAssay AID489008 (National Center for Advancing Translational Sciences (NCATS), 2010)
Inconclusive results are not listed. Active and inactive are the calls of the source. Calls come from the whole dose curve; as a rule, active = well fitted inhibition curve with a large enough effect; inconclusive = small, poorly fitted or top-dose-only effect; inactive = flat fitted curve, though single readings scatter.

These compounds were tested against Ferritin light chain (Equus caballus) (UniProt P02791) (assay: Confirmation Assay for Identification of Novel General Anesthetics). Conditions: apoferritin 1-aminoanthracene fluorescence displacement.
Summary of the method: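 Competitive displacement of profluorescent 1-aminoanthracene from 10 uM horse-spleen apoferritin in 50% saturated 1-AMA/PBS; 10 min RT, fluorescence Ex 380/Em 535. Normalized to free 1-AMA and complex; four-parameter Hill fit.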
Note: nearly all actives have a fitted effect of over 40% in size.
Potency is the fitted concentration of half-maximal effect.

Sequence of Ferritin light chain (Equus caballus) (P02791 2-175 limits assumed): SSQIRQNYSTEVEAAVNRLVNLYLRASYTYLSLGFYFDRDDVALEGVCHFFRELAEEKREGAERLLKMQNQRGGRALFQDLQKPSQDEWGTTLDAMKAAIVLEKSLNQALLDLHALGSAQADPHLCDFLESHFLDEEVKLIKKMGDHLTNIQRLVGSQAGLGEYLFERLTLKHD

Potency, active:
Cc1ccc(NC(=O)N2CCCCCC2)c(C)c1 15.8 µM
COc1cccc(NC(=O)Nc2nc(SC(C)(C)C)ns2)c1 10 µM
Cc1ccc(OCC(=O)N2CCCCCCC2)cc1C 35.5 µM
Nc1nc(SCC(=O)C23CC4CC(CC(C4)C2)C3)n[nH]1 7.08 µM
O=C(NC1=NCCS1)C12CC3CC(CC(C3)C1)C2 15.8 µM
O=c1sc2ccccc2c(=O)n1Cc1ccccc1F 8.91 µM
CC1=CCC2C(=O)N(c3ccc(C)cc3)C(=O)C2C1 (centres undefined) 10 µM
O=C(Cc1cccc2ccccc12)N1CCCc2ccccc21 17.8 µM
O=C(CCc1ccccc1)Nc1cc(Cl)ccc1O 6.31 µM
O=S(=O)(Nc1ccc2c(c1)CCC2)c1cccs1 17.8 µM
Cc1ccc(NC2CCCN(C(=O)c3cccs3)C2)cc1C (centres undefined) 15.8 µM
Nc1cc(N)nc(SCC(=O)N2CCc3ccccc32)n1 7.08 µM
O=C(CSCc1ccccc1)Nc1cc([N+](=O)[O-])ccc1F 31.6 µM
O=S(=O)(Nc1cnc2ccccc2c1)N1CCCCCC1 28.2 µM
Oc1ccc(NCc2ccc(OCc3ccccc3Cl)cc2)cc1 17.8 µM
COc1ccc(OCCC(=O)NCC23CC4CC(CC(C4)C2)C3)cc1 6.31 µM
O=C(COC(=O)C1=COCCO1)NC1CCCCCCC1 12.6 µM
Cc1ccc(C2=NN(CC(=O)NCCc3ccccc3)C(=O)CC2)cc1 5.19 µM
CC(NC(=O)COC(=O)C1=COCCO1)C12CC3CC(CC(C3)C1)C2 (centres undefined) 14.1 µM
CN(C(=O)c1cncc(Br)c1)C1C2CC3CC(C2)CC1C3 (centres undefined) 12.6 µM
Nn1cnnc1SCC(=O)Nc1ccc(C2CCCCC2)cc1 7.08 µM
O=C1c2ccsc2SCCN1Cc1ccc(Cl)cc1Cl 15.8 µM
Cc1ccc(F)c(NC(=O)CCc2ccccc2)c1 15.8 µM
Nc1nnc(COc2cccc(C(F)(F)F)c2)s1 15.8 µM
O=C1C(Cl)=C(N2CCOCC2)C(=O)N1c1ccccc1Cl 15.8 µM
Cc1ccc(CNc2ncnc3c2cnn3-c2ccc(C)cc2C)cc1 15.8 µM
O=C(CCl)Nc1ccc(N2CCCCCC2)cc1 15.8 µM
O=c1[nH]cnc2sc3c(c12)CCCCC3 15.8 µM
NCCOc1ccc(C23CC4CC(CC(C4)C2)C3)cc1 11.2 µM
O=C(CC12CC3CC(CC(C3)C1)C2)Nc1nncs1 10 µM
O=C(OCC(=O)C12CC3CC(CC(C3)C1)C2)c1cccnc1 22.4 µM
CCN(CC)S(=O)(=O)c1ccc(C)c(C)c1 22.4 µM
Cc1ccc(CC(=O)OCC(=O)NC2CCCC(C)C2C)cc1C (centres undefined) 28.2 µM
C=Cc1ccc(Cn2nc(-c3ccc(C)cc3)ccc2=O)cc1 17.8 µM
Nc1nc(Cl)cc(NCCc2ccc(O)cc2)n1 14.1 µM
O=C(Nc1ccc(Br)cc1)N1CCCCCC1 25.1 µM
Clc1ccc(Nc2nc(C3CC3)cs2)cc1 39.8 µM
C/C(=N\Nc1ccc(F)cc1F)c1cccs1 11.2 µM
Nc1nc(-c2cc(Cl)cc(Cl)c2OC(F)F)cs1 8.91 µM
